Data on 67 compounds can be found in PubChem BioAssay AID623877 (Johns Hopkins Ion Channel Center, 2012).

About 1,000 (0.29%) of roughly 340,000 compounds were called active.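 The calls were made as follows: active = fluorescence-ratio B-score plate-corrected deviation score at least 3 library SD below zero, with starting fluorescence score within 5 deviations; inactive = the rest.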 This excerpt belongs to a sample that is enriched for actives.

The target in this assay is Anoctamin-1 (Mus musculus) (UniProt Q8BHY3). In words: mouse ANO1 channel activation – cell-based, HTS, primary screen (AID 623877).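 As to B-score: channel opened by trigger with iodide after compound preincubation; score built on the fluorescence ratio of max minus min over baseline; more negative score means more quench and so TMEM16A activation or potentiation.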 Particulars: HEK293 TMEM16A/YFP-H148Q/I152L, iodide quench fluorescence, at 10 µM; hits give low values.
Chain of Anoctamin-1 (Mus musculus) (Q8BHY3 whole entry, looked up): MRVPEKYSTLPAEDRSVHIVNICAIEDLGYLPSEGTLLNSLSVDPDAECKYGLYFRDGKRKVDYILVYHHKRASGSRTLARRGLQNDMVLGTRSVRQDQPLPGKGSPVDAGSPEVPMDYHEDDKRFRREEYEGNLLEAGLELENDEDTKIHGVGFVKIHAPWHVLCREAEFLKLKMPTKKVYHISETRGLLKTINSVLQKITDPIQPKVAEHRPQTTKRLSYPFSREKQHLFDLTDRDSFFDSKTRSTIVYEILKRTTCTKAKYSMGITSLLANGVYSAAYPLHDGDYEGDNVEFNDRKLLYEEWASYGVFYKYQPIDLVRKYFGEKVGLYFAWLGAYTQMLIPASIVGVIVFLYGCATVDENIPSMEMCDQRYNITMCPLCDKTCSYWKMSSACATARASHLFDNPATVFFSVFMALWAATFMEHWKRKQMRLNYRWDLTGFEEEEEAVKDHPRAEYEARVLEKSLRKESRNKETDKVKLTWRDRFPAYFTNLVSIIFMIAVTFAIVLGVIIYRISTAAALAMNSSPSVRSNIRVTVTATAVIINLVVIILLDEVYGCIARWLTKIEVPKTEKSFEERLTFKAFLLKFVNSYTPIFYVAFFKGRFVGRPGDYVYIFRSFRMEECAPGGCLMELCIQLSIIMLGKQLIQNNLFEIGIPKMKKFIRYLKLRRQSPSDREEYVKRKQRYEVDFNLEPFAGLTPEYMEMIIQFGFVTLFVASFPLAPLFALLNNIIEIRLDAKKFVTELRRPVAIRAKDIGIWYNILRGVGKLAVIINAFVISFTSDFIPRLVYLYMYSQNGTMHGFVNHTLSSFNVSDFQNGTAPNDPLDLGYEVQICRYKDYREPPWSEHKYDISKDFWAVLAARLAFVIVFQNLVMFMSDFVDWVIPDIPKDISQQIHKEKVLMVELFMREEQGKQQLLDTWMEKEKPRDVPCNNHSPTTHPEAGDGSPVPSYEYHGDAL
For `CCNC(=O)NC(=O)C(C)OC(=O)c1cc(S(=O)(=O)N2CCCCCC2)ccc1OC` (configuration not stated), the B-score result was “inactive”.
The same measure for `Cc1cc(C)n2nc(C(=O)N(C)C(c3ccccc3)c3ccccc3)nc2n1`: “inactive”; for `Cc1cccc(C)c1NC(=O)C1CCCN1C(=O)OC(C)(C)C` (configuration not stated): “inactive”.
The same measure for `O=C(CN1CCCSc2ccccc21)N1CCN(S(=O)(=O)c2cccc(F)c2)CC1`: -45.3 (active); for `O=C(COc1ccc(NC(=O)c2ccccc2[N+](=O)[O-])cc1)c1ccc(F)cc1`: “inactive”; for `Cc1ccc(CN2CCN(Cc3ccccc3-c3ccco3)CC2CCO)o1` (configuration not stated): “inactive”.
In the case of `COc1ccc(S(=O)(=O)N2CCCC2)c(C)c1C` it was “inactive”; in that of `C=CC[C@H](CC(=O)OC(C)(C)C)C(=O)OC[C@H]1CCCN1C(=O)[C@H](CC=C)CC(=O)N(CCO)Cc1ccccc1`, -5.89 (active); in that of `NC(=O)C1CCN(C(=O)c2cn(-c3ccccc3)nc2-c2cccnc2)CC1`, “inactive”.
As to `Cc1noc(C)c1S(=O)(=O)NCCc1ccc(S(N)(=O)=O)cc1`, the B-score entry was “inactive”.
In the case of `COC(=O)Cc1c(-c2[nH]c3ccccc3c2CC(=O)OC)[nH]c2ccccc12`, the B-score result was “inactive”.
`COc1ccc(NC(=O)CSc2nc(NS(=O)(=O)c3ccc(C)cc3)cc(=O)[nH]2)cc1`: the B-score result was “inactive”.
The same measure for `C#CCOCCOCCOCCNc1nc(N2CCN(C(=O)Cn3cc(CCO)nn3)CC2)nc(N2CCN(C(=O)[C@H](CCCCN)n3cc(CCCC)nn3)CC2)n1`: “inactive”.
The same measure for `COc1ccc(/C=C/CN2CCN(Cc3ccc(C)cc3)C(CCO)C2)cc1` (configuration not stated): “inactive”.
The same measure for `Cc1ccc2c(c1)-c1c(ssc1=S)C(C)(C)N2C(=O)CN1C(=O)c2ccccc2C1=O`: “inactive”; for `COC1=C/C(=C/c2c(N)n3nc(CC(=O)N4CCOCC4)sc3nc2=O)C=CC1=O`: -12.3 (active); for `O=C(NCCCN1CCN(c2ccccc2F)CC1)C1CCC(=O)N1C1CCCCC1` (configuration not stated): “inactive”.
As to `COC(=O)c1ccc(C(NC(=O)OCc2ccccc2)/C(F)=C/[C@@H](C)C(=O)O)cc1` (some centres not stated), the B-score result is “inactive”.
The same measure for `O=C(C(Cl)Cl)N1CCN(c2ccccn2)CC1`: “inactive”; for `Cc1nc2cccnc2nc1C`: “inactive”.
In the case of `CCNC(=O)N1CCCC(C(=O)c2ccc(-c3ccccc3)cc2)C1` (configuration not stated), the B-score result was “inactive”.
The same measure for `O=C(NCc1ccco1)C1CCCN(S(=O)(=O)c2ccccc2)C1` (configuration not stated): “inactive”; for `CCn1c(COc2ccccc2)nnc1SCC(=O)Nc1ccc2c(c1)OCCO2`: -32.9 (active).
In the case of `Cc1cc(C)c2c(c1)cc(C)c1nnc(SCC(=O)Nc3cc(C)on3)n12` it was “inactive”.
The same measure for `Cn1c(=O)n(C)c2cc(S(=O)(=O)N3CCCc4ccccc43)ccc21`: “inactive”; for `Cc1ccc(Cl)cc1N1CCN(C(=O)c2cccc3c(=O)c(C)c(-c4ccccc4)oc23)CC1`: “inactive”.
With `COc1ccc(Cl)cc1NC(=O)Cn1nc(-c2ccc(C)cc2)n(C)c1=S`, the B-score result was “inactive”.
The same measure for `CCc1ccc(-c2cc(C)no2)cc1S(=O)(=O)NCCc1ccc(S(N)(=O)=O)cc1`: -4.67 (active); for `CCCOC(=O)CC1C(=O)NCCN1Cc1ccc(F)cc1` (configuration not stated): “inactive”.
Consider `CCc1ccc(NC(=O)Cn2nnc(C(=O)NCc3ccc(OC)cc3)c2N)cc1`, for which the B-score was -25.9 (active).
As to `N#Cc1c(NC(=O)CCCN2C(=O)c3ccccc3C2=O)oc(-c2ccccc2)c1-c1ccccc1`, the B-score is -21.8 (active).
The same measure for `CC[C@@H]1CCCCc2ccccc2[C@@H](C(=O)C[C@H](O)CC(C)=O)OC1=O`: “inactive”; for `CCCC(C)n1[nH]c(=O)c2c(C)cc(C)nc21` (configuration not stated): “inactive”; for `Cc1noc(/C=C/c2ccco2)c1S(=O)(=O)N1CCC(C(=O)Nc2ccc(Cl)cn2)CC1`: “inactive”.
In the case of `O=C(Nc1ccccc1-c1nnn(CC(=O)N2CCN(c3ccccc3)CC2)n1)c1cccs1` it was “inactive”.
In the case of `Cc1ccc(CSCC(=O)N(C)CC(=O)Nc2ccc(C)cc2)cc1` it was “inactive”; in that of `C#CCOCCOCCOCCNc1nc(N2CCN(C(=O)C(Cc3ccc(O)cc3)n3cc(C(N)CC(C)C)nn3)CC2)nc(N2CCN(C(=O)C(Cc3ccc(O)cc3)n3cc(C(N)C(C)CC)nn3)CC2)n1` (configuration not stated), “inactive”.
Turning to `C=CCC[C@H](Cc1ccc(F)cc1)C(=O)OC[C@H](C)NC(=O)[C@H](CC=C)CC(=O)N(CCO)Cc1ccccc1`, the B-score result was “inactive”.
In the case of `COc1ccc(S(=O)(=O)N2CCCCCC2)cc1C(=O)N(C)Cc1cccc(OC)c1OC` it was -5.67 (active).
In the case of `CC(=O)Nc1ccc(S(=O)(=O)NC(C)C(=O)OCC(=O)NC2CCCC2)cc1` (configuration not stated) it was “inactive”; in that of `C/C(=N\NS(=O)(=O)c1cccc([N+](=O)[O-])c1)c1cc2ccccc2o1`, “inactive”.
The same measure for `CCn1c(SCC(=O)Nc2ccc3c(c2)OCCO3)nnc1C(C)C`: “inactive”; for `CCC(C)NC(=O)CCCc1ccccc1` (configuration not stated): “inactive”; for `Cc1ccc(CNC(=O)c2cccnc2Cl)cc1`: “inactive”.
With `CC(=O)OCC1(O)CC23CCC4c5ccoc5CCC4(C)C2CCC1C3` (configuration not stated), the B-score was -17.2 (active).
In the case of `O=C(NCCN1CCCC(O)C1)c1cc(COc2c(F)cccc2F)on1` (configuration not stated) it was “inactive”; in that of `Cc1ccc2c(c1)C(c1ccccc1)N(C(=O)c1ccc(S(=O)(=O)N3CCOCC3)cc1)CC(=O)N2` (configuration not stated), “inactive”.
The same measure for `CC(C)[C@H](NC(=O)OCc1ccccc1)C(=O)OCc1ccccc1`: “inactive”; for `COc1ccc(NC(=S)Nc2ccc(S(N)(=O)=O)cc2)c(C)c1`: -4.58 (active).
With `CC(C)(C)Nc1nc(-c2ccccn2)nc2ccccc12`, the B-score result is “inactive”.
The same measure for `O=C(c1ccc2c(c1)C(=O)N(c1ccc(Cl)cc1)C2=O)N1CCN(c2ccccn2)CC1`: “inactive”; for `Cc1ccc2nc(N3C(=O)C(O)=C(C(=O)c4ccco4)C3c3cccc(O)c3)sc2c1` (configuration not stated): “inactive”.
The same measure for `COc1ccc(CNC(=O)c2nnn(CC(=O)Nc3cc(C)cc(C)c3)c2N)cc1`: “inactive”.
In the case of `CCCC(C(=O)n1nc(C)cc1C)C(NS(=O)(=O)c1ccc(C)cc1)c1ccccc1` (configuration not stated) it was -8.83 (active); in that of `Cc1cc(=O)[nH]c(SCC(=O)Nc2ccc(Br)cc2)n1`, “inactive”; in that of `CCn1c(SCC(=O)Nc2ccc3c(c2)OCCO3)nnc1-c1ccncc1`, “inactive”.
On to `O=C(CCc1nnc2ccc(NCCCN3CCCC3=O)nn12)NCc1ccccc1Cl`, for which the B-score entry was “inactive”.
Consider `CCCCC(=O)NNC(=S)NC(=O)C(c1ccccc1)c1ccccc1`, for which the B-score is -5.16 (active).
The same measure for `O=S(=O)(NC(=S)Nc1ccccc1)c1ccc(F)cc1`: “inactive”.
Take `NC(=O)c1ccc(NC(=O)COC(=O)c2c3c(nc4ccccc24)/C(=C\c2ccc4c(c2)OCO4)CCC3)cc1`: the B-score was -6.02 (active).
The same measure for `COc1ccc(Cl)cc1C(=O)NNC(=O)c1nc2nc(C)cc(C)n2n1`: “inactive”.
Regarding `COc1ccc(N2CCN(C(=S)Nc3ccc(S(N)(=O)=O)cc3)CC2)cc1`, the B-score result is “inactive”.
The same measure for `Cc1ccccc1CSc1nnc(Cn2c(=O)sc3ccccc32)n1C`: “inactive”.
As for `Cc1cc(C)c(-c2c(O)c3ccccc3n(C)c2=O)c(C)c1`, the B-score entry was “inactive”.
In the case of `COc1ccc(N=C2C=CC(=O)O2)cc1` it was “inactive”.
The same measure for `CCOC(=O)CNC(=O)CN1C(=O)CCSc2ccccc21`: “inactive”.
The same measure for `O=C(Oc1ccccc1)Oc1ccc2c(c1)oc(=O)c1ccccc12`: “inactive”.
